Results published in PubChem BioAssay (NCATS).
Inconclusive results are not listed. Activity calls are given as the source filed them. Calls follow the shape of the full dose curve.

Assay: Primary qHTS to identify inhibitors of SARS-CoV-2 cell entry (AID 1645846); also: nearly all actives have a fitted effect of over 45% in size
Conditions: SARS-CoV-2 pseudovirus cell entry assay, luminescence; activity change, negative = inhibition: at 57.1 µM (top of the series) unless noted
From the text: Assay Provider: Wei Zheng, Ph.D.
National Center for Advancing Translational Sciences, National Institute of Health, Rockville, MD.
SARS-CoV-2 spike protein, within the viral envelope, mediates viral attachment and infection of host cells. The SARS-CoV-2 spike protein specifically binds to the host receptor ACE2 (Angiotensin-converting enzyme 2). This interaction promotes endocytosis of the viral particle, additional events lead to viral-host cell membrane fusion and release of the viral contents, allowing viral replication.
While SARS-CoV-2 requires BSL-3 facilities for live virus work, pseudotyped partices (PP) that incorporate SARS-CoV-2 spike proteins without replication elements could facilitate studies on viral entry mechanisms in a BSL-2 setting. This PP cell entry assay could also enable screening of small molecule compound libraries in BSL-2 setting to identify inhibitors of SARS-CoV-2 cell entry.
PROTOCOL TABLE (format as described by Inglese J, Shamu CE and Guy RK. 2007)
SEQUENCE No. (e.g., 1, 2, 3, etc.); […] (e.g., Cells, Incubation, Reagent, etc.); VALUE and DESCRIPTION.
1. Cells. Seed 1500 HEK293-ACE2 cells (Expi293F with stable expression of human ACE2) in 2 uL/well media (DMEM, 10% FBS, 1x L-glutamine, 1x Pen/Strep, 1 ug/ml puromycin) in white 1536-well assay plates (Greiner #782073).
2. Incubation. Incubate at 37C with 5% CO2 overnight (~16 h).
3. Compounds. Dispense 23 nL/well compounds in DMSO via pin transfer.
4. Incubation. Incubate for 1 hr at 37C 5% CO2.
5. Reagent. Dispense 2 uL/well of SARS-CoV-2-S pseudotyped particles. [a] PPs are produced with murine leukemia virus pseudotyping. [b] SARS-CoV-2-S is Wuhan-Hu-1 sequence (BEI #NR-52420) with C-terminal 19 amino acid truncation.
6. Centrifuge. […]
7. Incubation. Incubate at for 48 hr at 37C 5% CO2
8. Centrifuge. Remove supernatant with gentle centrifugation using a Blue Washer (BlueCat Bio).
9. Reagent. Dispense 4 uL/well of Bright-Glo Luciferase detection reagent (Promega #E2620).
10. Incubation. Incubate for 5 min at room temperature.
11. Detection. Read luminescence signal (Viewlux plate reader, PerkinElmer). Data was normalized with wells containing SARS-CoV-2-S PP as 100%, and wells containing bald PP (no fusion protein) as 0%.
Potency is read from the fitted curve at half-maximal effect.

| SMILES | outcome | activity change, negative = inhibition | Potency |
| --- | --- | --- | --- |
| O=C(Nc1cnn2ccc(N3CCC[C@@H]3c3cc(F)ccc3F)nc12)N1CC[C@H](O)C1 | inactive | – | – |
| [2H]c1nc(C)nc([2H])c1-c1cc(NC[C@@H](C)c2cccc3c(C(=O)NC)ccnc23)ncn1 | – | 0.426% | – |
| O=C1N=C(N2CCOCC2)CN1c1ccc(Cl)cc1 | – | -29.2% | – |
| CS(=O)(=O)c1ccc(-c2cnc(NCc3ccco3)n3cnnc23)cc1 | – | -43.5% | – |
| NC(=O)c1ccc2nc(-c3ccc(C4(N)CCC4)cc3)c(-c3ccccc3)n2n1 | – | – | 25.1 µM (active) |
| NC1=N[C@@]2(c3cc(NC(=O)c4ccc(F)cn4)ccc3F)COC[C@H]2CS1 | – | -18.7% | – |
| O=C1CC[C@H](N2Cc3c(OCc4ccc(CN5CCOCC5)cc4)cccc3C2=O)C(=O)N1 | – | -23.3% | – |
| CS(=O)(=O)N1CCC(NC(=O)c2[nH]ncc2NC(=O)c2c(Cl)cccc2Cl)CC1 | – | -94.8% | – |
| Cc1cccc(/C=N/Nc2cc(N3CCOCC3)nc(OCCc3ccccn3)n2)c1 | – | -96.7% | – |
| CO[C@H]1C[C@@H](O[C@@H]2/C(C)=C/C[C@@H]3C[C@@H](C[C@]4(CC[C@H](C)[C@@H](C5CCCCC5)O4)O3)OC(=O)[C@@H]3C=C(C)/C(=N/O)[C@H]4OC/C(=C\C=C\[C@@H]2C)[C@]43O)O[C@@H](C)[C@H]1O | inactive | – | – |
| O=P(O)(O)C(O)(Cc1cnc2ccccn12)P(=O)(O)O | inactive [at 0.702 µM] | – | – |
| CN1CC[C@@H](NC(=O)Nc2ccc(C#N)cc2)C[C@@H]1c1nc2ccccc2[nH]1 | – | -7.47% | – |
| CN[C@H]1C[C@@H](N)[C@H](O)[C@@H](O[C@@H]2O[C@H](CO)[C@H](O)[C@@H]3OC4(O[C@H]23)O[C@H]([C@@H](N)CO)[C@H](O)[C@H](O)[C@H]4O)[C@@H]1O (stereo not given in full) | – | – | 17.8 µM (active) |
| CCCCCCCCN=C(N)NC(N)=NCc1ccc(Cl)c(Cl)c1 | – | -3.64% | – |
| Cc1[nH]cnc1C[C@H]1CCc2c(C)c3ccccc3n2C1=O | – | -26.5% | – |
| O=c1c(-n2ccnn2)c[nH]n1-c1cc(N2CCOCC2)ncn1 | – | – | 7.08 µM (active) |
| c1ccc2scnc2c1 | – | -27.1% | – |
| COc1ccc(CC(C)(C)NC[C@H](O)c2cc(O)cc3c2OCC(=O)N3)cc1 | – | 2.79% | – |
| C[S+](CC[C@H](N)C(=O)O)C[C@H]1O[C@@H](n2cnc3c(N)ncnc32)[C@H](O)[C@H]1O (stereo not given in full) | inactive | – | – |
| Cc1c(N)nc(C(CC(N)=O)NCC(N)C(N)=O)nc1C(=O)NC(C(=O)NC(C)C(O)C(C)C(=O)NC(C(=O)NCCc1nc(-c2nc(C(=O)NCCCN[C@@H](C)c3ccccc3)cs2)cs1)C(C)O)C(O[C@@H]1O[C@@H](CO)[C@@H](O)[C@H](O)[C@@H]1O[C@H]1O[C@H](CO)[C@@H](O)[C@H](OC(N)=O)[C@@H]1O)c1cnc[nH]1 (stereo not given in full) | – | -97.1% | – |

| SMILES | outcome | activity change, negative = inhibition | Potency |
| --- | --- | --- | --- |
| CC(C)(O)CNc1ncc(-c2ccnc(Nc3ccncc3)n2)c(CC2CC2)n1 | – | – | 10 µM (active) |
| CC(=O)[O][Al][O]C(C)=O | – | -37.2% [at 11.3 µM] | – |
| C[C@]12C=CC(=O)C=C1CC[C@@H]1[C@@H]2[C@@H](O)C[C@@]2(C)[C@H]1CC[C@]2(O)C(=O)COP(=O)(O)O | – | -19.2% [at 11.3 µM] | – |
| CNCc1ccc(-c2cc(-c3nc(-c4ccc(S(=O)(=O)C(C)C)cc4)cnc3N)on2)cc1 | – | -25.7% | – |
| COc1cccc(N2CCN(C3=Nc4c(F)cccc4[C@H](CC(=O)O)N3c3cc(C(F)(F)F)ccc3OC)CC2)c1 | inactive | – | – |
| O=C(c1c(F)ccc(NS(=O)(=O)N2CC[C@@H](F)C2)c1F)c1c[nH]c2ncc(-c3cnc(C4CC4)nc3)cc12 | – | -17.3% | – |
| CCc1cccc2c3c([nH]c12)[C@@](CC)(CC(=O)O)OCC3 | – | -19.9% | – |
| C=CC(=O)N1CC/C(=C\c2ccc(F)c([N+](=O)[O-])c2)C(=O)/C(=C/c2ccc(F)c([N+](=O)[O-])c2)C1 | – | – | 0.891 µM (active) |
| OC1CCC([C@H](O)C[C@H]2c3c(F)cccc3-c3cncn32)CC1 (stereo not given in full) | inactive | – | – |
| O=C(O)c1ccccc1-c1ccc(/C=c2\sc3nc4cc(Br)cnc4n3c2=O)o1 | – | -1.33% [at 27.1 µM] | – |
| O=C(O)c1ccccc1C(c1ccc(O)cc1)c1ccc(O)cc1 | – | -24.4% | – |
| C[C@H](NC(=O)CCC(F)(F)F)C(=O)N[C@@H]1C(=O)N(CCO)c2ncccc2-c2ccccc21 | – | -2.66% | – |
| CC=CC1C(C(=O)OCc2c(F)c(F)c(COC)c(F)c2F)C1(C)C (stereo not given) | – | -7.64% | – |
| CC(C(=O)O)c1ccc(C2CCCCC2)c2ccccc12 (stereo not given) | – | -4.82% | – |
| COC(=O)C1=C(C)NC(c2ncc(F)cc2F)=N[C@H]1c1ccc(F)cc1Cl | inactive | – | – |
| O=C(O)c1cc(O)c2c(c1)[O][Bi][O]2 | – | -27.2% [at 0.702 µM] | – |
| C[C@@H]1O[C@@H](O[C@@H]2\C=C/C=C\C=C/C=C\C[C@H](C)OC(=O)/C=C\[C@H]3O[C@@H]3C[C@H](O)C[C@]3(O)C[C@@H](O)[C@@H](C(=O)O)[C@H](C2)O3)[C@H](O)[C@H](N)[C@@H]1O | – | -17.3% | – |
| CCCNC(=O)c1cn2ncnc(Nc3cc(C(=O)NC4CC4)ccc3C)c2c1C | – | -27.9% | – |
| CCc1c(-c2ccccc2C)nc2c(C#N)c[nH]n2c1=O | – | -14.3% | – |
| Cc1ccc(NS(=O)(=O)c2ccc3c(c2)C2C=CCC2C(c2ccc(C(=O)O)cc2)N3)cc1C (stereo not given) | – | -18.7% | – |
